Measured values: PubChem BioAssay (NCI)
About 79,000 compounds went through this panel and 15% of them were active in at least one assay; those are over-represented in the sample as a whole. Active and inactive are the calls of the source. Rule as the data show it: active = growth inhibition above about 70%; inactive = the rest.

Columns and labels:
[1] = NCI Yeast Anticancer Drug Screen. Data for the mec2-1 strain (AID 157); conditions: S. cerevisiae mec2-1 strain, stronger effect = higher value
How it was run: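 Each compound was tested on mec2-1 yeast, a strain altered in DNA damage repair or cell cycle control. Growth inhibition is reported relative to vehicle.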

[2] = NCI Yeast Anticancer Drug Screen. Data for the rad14 strain (AID 159);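 also: 0% = growth of vehicle-treated control cultures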; conditions: S. cerevisiae rad14 strain growth inhibition, stronger effect = higher value
How it was run: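 Vehicle-treated cultures served as the baseline for growth inhibition of a DNA repair-mutant yeast strain exposed to each compound.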

[3] = NCI Yeast Anticancer Drug Screen. Data for the sgs1 mgt1 strain (AID 161);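 also: 0% = growth of cultures given vehicle only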; conditions: S. cerevisiae sgs1 mgt1 strain, stronger effect = higher value
How it was run: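 Genetically altered yeast, compound exposure, growth inhibition relative to vehicle.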

[4] = NCI Yeast Anticancer Drug Screen. Data for the CLN2oe strain (AID 163);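 also: 0% = growth of vehicle-only control cultures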; conditions: S. cerevisiae CLN2oe strain, stronger effect = higher value
How it was run: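 First, the altered yeast strain was treated with each compound; second, its growth was measured; finally, inhibition was derived by comparison with vehicle controls.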

[5] = NCI Yeast Anticancer Drug Screen. Data for the cln2 rad14 strain (AID 165);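 also: 0% = growth equal to vehicle treated cultures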; conditions: S. cerevisiae cln2 rad14 strain, stronger effect = higher value
How it was run: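 Test compounds were added to cln2 rad14 yeast cultures; inhibition of growth was then determined by comparison with vehicle treatment.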

[6] = NCI Yeast Anticancer Drug Screen. Data for the bub3 strain (AID 167); conditions: S. cerevisiae bub3 mutant strain, stronger effect = higher value
How it was run: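 Inhibition values come from growth of compound-treated mutant yeast normalised to vehicle-treated controls.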

[7] = NCI Yeast Anticancer Drug Screen. Data for the wt2 strain (AID 169);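 also: 0% = growth of vehicle-treated yeast cultures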; conditions: S. cerevisiae wt2 strain growth inhibition, stronger effect = higher value
How it was run: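 The panel's yeast strains carry defined changes in DNA repair or cell cycle genes. Each strain is grown with compound, and growth loss is scored relative to vehicle.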

[8] = NCI Yeast Anticancer Drug Screen. Data for the mlh1 strain (AID 171);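 also: 0% = growth of vehicle-treated control cultures of the same strain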; conditions: S. cerevisiae mlh1 strain growth inhibition, stronger effect = higher value
How it was run: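 Inhibition values reflect reduced yeast growth in the presence of compound, referenced to vehicle controls, using a strain chosen for its alteration in DNA repair or cell cycle control.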

[9] = NCI Yeast Anticancer Drug Screen. Data for the sgs1 strain (AID 173);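 also: 0% = growth of vehicle-only control cultures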; conditions: S. cerevisiae sgs1 mutant, stronger effect = higher value
How it was run: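 Vehicle-treated cultures served as reference for growth inhibition of a yeast strain altered in DNA damage repair or cell cycle control after compound exposure.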

[10] = NCI Yeast Anticancer Drug Screen. Data for the mlh1 rad18 strain (AID 175); conditions: S. cerevisiae mlh1 rad18 strain growth inhibition, stronger effect = higher value
How it was run: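 Inhibition values reflect reduced growth of mutant yeast versus vehicle-treated controls following compound exposure; the mutations affect DNA damage repair.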

[11] = NCI Yeast Anticancer Drug Screen. Data for the rad18 strain (AID 177); conditions: S. cerevisiae rad18 mutant growth inhibition, stronger effect = higher value
How it was run: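 Steps: expose repair-mutant yeast to compound; measure growth; express as inhibition relative to vehicle control.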

[12] = NCI Yeast Anticancer Drug Screen. Data for the rad52 strain (AID 147);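 also: 0% = growth of vehicle-treated control cultures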; conditions: S. cerevisiae rad52 mutant growth inhibition, stronger effect = higher value
How it was run: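 Inhibition of yeast growth, referenced to vehicle controls, was the measured output for a strain with defective DNA damage repair.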

[13] = NCI Yeast Anticancer Drug Screen. Data for the wt1 strain (AID 149);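 also: 0% = growth of vehicle-treated wt1 cultures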; conditions: S. cerevisiae wt1 strain (SPY 50644) growth inhibition, stronger effect = higher value
How it was run: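 Vehicle-normalised growth inhibition; strain wt1; compound exposure.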

[14] = NCI Yeast Anticancer Drug Screen. Data for the rad50EPP+ strain (AID 151);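 also: 0% = growth of vehicle-treated control cultures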; conditions: S. cerevisiae rad50 mutant strain, stronger effect = higher value
How it was run: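 Genetically defined yeast (rad50EPP+, DNA damage repair alteration) is grown with compound, and inhibition of growth is expressed relative to vehicle-treated controls.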

[15] = NCI Yeast Anticancer Drug Screen. Data for the mgt1 strain (AID 153); conditions: S. cerevisiae mgt1 mutant growth inhibition, stronger effect = higher value
How it was run: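 In the mgt1 strain, test compounds were added and growth inhibition was determined relative to vehicle-treated controls.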

[16] = NCI Yeast Anticancer Drug Screen. Data for the rad50 strain (AID 155);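 also: 0% = growth of vehicle-only cultures of the same strain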; conditions: S. cerevisiae rad50 strain growth inhibition, stronger effect = higher value
How it was run: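 A DNA repair-deficient yeast mutant serves as the test organism; compound-induced growth inhibition is calculated against vehicle-treated cells.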

[17] = at 5.0 µM (retest, dose inferred, filed as 0.5)
[18] = at 50.0 µM (retest, dose inferred, filed as 5.0)

Measured: growth inhibition

Cc1cc(OCc2nc(N)nc(N)c2-c2ccc(Cl)c(Cl)c2)ccc1[N+](=O)[O-]
active: [1]; [18] 87% | [1]; at 50.0 µM 95.8% | [3]; [18] 75% | [3]; at 50.0 µM 98.7% | [5]; at 50.0 µM 95% | [6]; at 50.0 µM 79.9% | [10]; [18] 85% | [10]; at 50.0 µM 98.5%
inactive: [1]; [17] 48% | [1]; at 11.0 µM 0% | [1]; at 33.0 µM 3% | [1]; at 100.0 µM -10% | [2]; at 1.2 µM -1% | [2]; at 3.7 µM 8% | [2]; at 11.0 µM 3% | [2]; at 33.0 µM 3% | [2]; at 100.0 µM 3% | [3]; [17] 54% | [4]; at 1.2 µM 0% | [4]; at 3.7 µM 2% | [4]; at 11.0 µM 0% | [4]; at 33.0 µM 4% | [4]; at 100.0 µM 6% | [5]; [17] -1% | [5]; [18] 30% | [6]; at 1.2 µM 0% | [6]; at 3.7 µM -1% | [6]; [17] -9% | [6]; at 11.0 µM 0% | [6]; at 33.0 µM -2% | [6]; [18] 53% | [6]; at 100.0 µM 20% | [7]; at 1.2 µM 2% | [7]; at 3.7 µM 4% | [7]; at 11.0 µM 4% | [7]; at 33.0 µM 4% | [7]; at 100.0 µM 5% | [8]; at 1.2 µM 0% | [8]; at 3.7 µM 0% | [8]; at 11.0 µM 0% | [8]; at 33.0 µM -1% | [8]; at 100.0 µM 13% | [9]; at 1.2 µM -1% | [9]; at 3.7 µM -3% | [9]; at 11.0 µM -2% | [9]; at 33.0 µM -1% | [9]; at 100.0 µM 0% | [10]; [17] 26% | [11]; at 1.2 µM -3% | [11]; at 3.7 µM -4% | [11]; at 11.0 µM -8% | [11]; at 33.0 µM -15% | [11]; at 100.0 µM -23%

O=S1(=O)CCC2=CC(C(F)(F)F)=CC(C(F)(F)F)=CN21
active: [12]; at 11.0 µM 71% | [12]; at 33.0 µM 89% | [12]; at 100.0 µM 98% | [13]; at 33.0 µM 83% | [13]; at 100.0 µM 98% | [14]; at 100.0 µM 79% | [15]; at 33.0 µM 82% | [15]; at 100.0 µM 98% | [16]; at 3.7 µM 71% | [16]; at 11.0 µM 79% | [16]; at 33.0 µM 89% | [16]; [18] 96% | [16]; at 50.0 µM 95.5% | [16]; at 100.0 µM 98% | [1]; at 11.0 µM 81% | [1]; at 33.0 µM 93% | [1]; [18] 97% | [1]; at 50.0 µM 97.9% | [1]; at 100.0 µM 99% | [2]; at 33.0 µM 91% | [2]; at 100.0 µM 98% | [3]; [18] 98% | [3]; at 50.0 µM 94.4% | [4]; at 100.0 µM 98% | [5]; [18] 92% | [5]; at 50.0 µM 83.9% | [6]; at 11.0 µM 78% | [6]; at 33.0 µM 92% | [6]; [18] 89% | [6]; at 50.0 µM 96.9% | [6]; at 100.0 µM 98% | [7]; at 33.0 µM 83% | [7]; at 100.0 µM 98% | [9]; at 11.0 µM 80% | [9]; at 33.0 µM 94% | [9]; at 100.0 µM 99% | [10]; [17] 76% | [10]; [18] 98% | [10]; at 50.0 µM 97.2% | [11]; at 11.0 µM 79% | [11]; at 33.0 µM 90% | [11]; at 100.0 µM 97%
inactive: [12]; at 1.2 µM 26% | [12]; at 3.7 µM 42% | [13]; at 1.2 µM 2% | [13]; at 3.7 µM 29% | [13]; at 11.0 µM 53% | [14]; at 1.2 µM 2% | [14]; at 3.7 µM 16% | [14]; at 11.0 µM 24% | [14]; at 33.0 µM 38% | [15]; at 1.2 µM 15% | [15]; at 3.7 µM 27% | [15]; at 11.0 µM 55% | [16]; at 1.2 µM 61% | [16]; [17] 38% | [1]; at 1.2 µM 52% | [1]; at 3.7 µM 61% | [1]; [17] 66% | [2]; at 1.2 µM 25% | [2]; at 3.7 µM 38% | [2]; at 11.0 µM 67% | [3]; [17] 59% | [4]; at 1.2 µM 25% | [4]; at 3.7 µM 22% | [4]; at 11.0 µM 40% | [4]; at 33.0 µM 68% | [5]; [17] 13% | [6]; at 1.2 µM 26% | [6]; at 3.7 µM 52% | [6]; [17] 57% | [7]; at 1.2 µM 3% | [7]; at 3.7 µM 14% | [7]; at 11.0 µM 51% | [9]; at 1.2 µM 51% | [9]; at 3.7 µM 67% | [11]; at 1.2 µM 54% | [11]; at 3.7 µM 67%

Clc1nc(Cl)nc(Nc2cccc3ccccc23)n1
inactive: [12]; at 1.2 µM 13% | [12]; at 3.7 µM 32% | [12]; at 11.0 µM 64% | [13]; at 1.2 µM 6% | [13]; at 3.7 µM 14% | [13]; at 11.0 µM 36% | [14]; at 1.2 µM 21% | [14]; at 3.7 µM 50% | [14]; at 11.0 µM 49% | [15]; at 1.2 µM 18% | [15]; at 3.7 µM 26% | [15]; at 11.0 µM 54% | [16]; at 1.2 µM 4% | [16]; at 3.7 µM 21% | [16]; [17] 29% | [16]; at 11.0 µM 52% | [1]; at 1.2 µM 23% | [1]; at 3.7 µM 42% | [1]; [17] 10% | [1]; at 11.0 µM 58% | [2]; at 1.2 µM -4% | [2]; at 3.7 µM 15% | [2]; at 11.0 µM 48% | [3]; [17] 19% | [3]; [18] 39% | [4]; at 1.2 µM 26% | [4]; at 3.7 µM 31% | [4]; at 11.0 µM 51% | [5]; [17] 44% | [6]; at 1.2 µM 33% | [6]; at 3.7 µM 45% | [6]; [17] 64% | [7]; at 1.2 µM -12% | [7]; at 3.7 µM 15% | [7]; at 11.0 µM 51% | [8]; at 1.2 µM 27% | [8]; at 3.7 µM 51% | [10]; [17] 69% | [11]; at 1.2 µM 11% | [11]; at 3.7 µM 14% | [11]; at 11.0 µM 50%
active: [12]; at 33.0 µM 93% | [12]; at 100.0 µM 98% | [13]; at 33.0 µM 88% | [13]; at 100.0 µM 98% | [14]; at 33.0 µM 85% | [14]; at 100.0 µM 95% | [15]; at 33.0 µM 95% | [15]; at 100.0 µM 98% | [16]; at 33.0 µM 93% | [16]; [18] 92% | [16]; at 50.0 µM 86.9% | [16]; at 100.0 µM 97% | [1]; at 33.0 µM 97% | [1]; [18] 96% | [1]; at 50.0 µM 90% | [1]; at 100.0 µM 98% | [2]; at 33.0 µM 95% | [2]; at 100.0 µM 98% | [3]; at 50.0 µM 86.7% | [4]; at 33.0 µM 94% | [4]; at 100.0 µM 99% | [5]; [18] 95% | [5]; at 50.0 µM 71.4% | [6]; at 11.0 µM 80% | [6]; at 33.0 µM 96% | [6]; [18] 97% | [6]; at 50.0 µM 86.2% | [6]; at 100.0 µM 99% | [7]; at 33.0 µM 93% | [7]; at 100.0 µM 98% | [8]; at 11.0 µM 85% | [8]; at 33.0 µM 97% | [8]; at 100.0 µM 98% | [10]; [18] 94% | [10]; at 50.0 µM 80.3% | [11]; at 33.0 µM 91% | [11]; at 100.0 µM 98%
